Sensor-assay potency score (higher = more potent) data for 40 sequences are collected here from the OligoGym collection.
Note: reference of the scale not given here.

One test addresses ALAD. Description: pooled miR-30 sensor sort-seq; sequence = guide strand. The following applies: shRNA.
The sequence TCCTTGGGAACTCTGCTGGGGA returned a sensor-assay potency score (higher = more potent) of -1.34.
The same measure, in the same setting: with TTGACTTAGCTGCATCCCGGAA the figure was -1.25; with AAGCTGGGCTTGACTTAGCTGC, -1.16; with ATGTCATCAGGAACATCCGTGA, -0.798.
Same read-out and setting: with TAGTGGGTGGAAGTAGCCGCTG the figure was -1.31.
On the same count and under the same terms, with ATGTCAGCACCTGCTCTGCGGA the figure was -1.76.
The sequence AAATTTGGCACTGTAGCTCATC yielded a sensor-assay potency score (higher = more potent) of -0.696.
On the same count and under the same terms, then ATGATGTCAGCACCTGCTCTGC, with -1.4; and TGGATTGCCTCAATAGCTGGGG, with -0.361; and ACATCCGTGACAAAGATGGGGT, with 0.0537.
The same measure, in the same setting: with TGATAGGCTGTATGTCATCAGG the figure was -1.65; with TGATGATGATGTCAGCACCTGC, -1.54.
Still for that read-out and setting: then TCGTCCTTGGGAACTCTGCTGG, with -1.05.

The target of the next test is ALDH1A1. The test is described as above. The following applies: shRNA.
Sequence TGATTTGCTGCACTGGTCCAAA came in with a sensor-assay potency score (higher = more potent) of -0.586.
On the same count and under the same terms, with ATATTGTTCCTTGTCAATCTGA the figure was 0.00946; with TAGAAAGTATTGTTTGCTCTTT, -0.662.
Same read-out and setting: with TGTCTTTGGTAAACACTCCTGC the figure was 0.136; with TTAGCTATTGAAGAGCTTCTCT, 0.445; with TTATCTCCTTCTTCTACCTGGC, -0.0648.
Same read-out and setting: with TTGGTAAACACTCCTGCTGATA the figure was -1.11; with AAATTCAACAGCATTGTCCAAG, -0.656.
On to TGTAACATTAGAGAACACTGTG, for which the sensor-assay potency score (higher = more potent) turned out to be 0.545.
The same measure, in the same setting: with TAACATTAGAGAACACTGTGGG the figure was 0.962; with TATTGTTCCTTGTCAATCTGAG, 0.207.
Still for that read-out and setting: then TGCCTTGTCAACATCCTCCTTA, with 0.465; and TAGCAATTCACCCACACTGTTC, with -1.07; and AATACTAATATGATTTAGCTTA, with -0.152.
Same read-out and setting: with TACTTTGTCTATATCCATGTGA the figure was 0.349; with TTGAATCTTCAAATCGGTGAGT, 0.0111; with TTAAAATCTACTATATTAGTGA, 0.534.
As for TAGCGCAATGTTTTGATGCAGC, the sensor-assay potency score (higher = more potent) is -0.601.
With TTAAAGACAGGAAATTTCTTGC, the sensor-assay potency score (higher = more potent) was -0.236.
On the same count and under the same terms, then TAATTCTTTCAGAAGAAGCTAC, with -0.0936; and TATATTAGTGACTGTAAGGAGA, with -0.658.
In turn, TTAGAGAACACTGTGGGCTGGA registered a sensor-assay potency score (higher = more potent) of 0.618.
Consider TTCATTGACTCCATTGTCGCCA, for which the sensor-assay potency score (higher = more potent) is 0.315.

For a further test, the target named is ALDH1A3. Described as above. The following applies: shRNA.
TAGTCGGTGCTATTCGCTCTTT returned a sensor-assay potency score (higher = more potent) of -0.888.
On the same count and under the same terms, then TCTTTTTATCACTTCTTCGATA, with -0.674.
Same read-out and setting: with TTTGTGAACACGGCTGCTGTGA the figure was -0.151.
Same read-out and setting: with TTGGTTGAAGAACACTCCCTGA the figure was -0.48.
